The results in this text go back to PubChem BioAssay (Tox21).

“And” between values parts separate entries of the source, which are not always exact repeats. Identical values can stand only once. Results filed as inconclusive are left out. Where a structure was tested more than once in an assay, its records may differ in their call. The source made the active and inactive calls. Unless noted, the call rests on the fitted dose curve; in most records, active means well fitted curve in the direction sought with a large enough effect in the repeat runs; inconclusive means weak or mixed curves; inactive means no such curve, though single readings can be large; an effect the other way counts as inactive or inconclusive.

Experiment [1] in a line: qHTS assay to identify small molecule agonists of the hypoxia (HIF-1) signaling pathway - cell viability counter screen (AID 1224844; calls by dose curve; further: nearly all actives have a fitted effect of over 50% in size; further: potency means the concentration at half of the fitted maximal effect). In a few lines:
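In this counter screen, HRE-bla ME-180 cell viability after 17 hrs of compound exposure at 37C was read by CellTiter-Glo luminescence, multiplexed with the beta-lactamase reporter measurement.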
Background: qHTS replaces the single test concentration by a dilution series.

The nature of experiment [2]: qHTS assay to identify small molecule agonists of H2AX (AID 1224845; active means well fitted activation curve with a large enough effect in the signal ratio in the repeat runs, not every such curve was filed as active; the % refers to the signal ratio; further: potency means the concentration at half of the fitted maximal effect). In short, it runs like this:
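Wild-type CHO-K1 cells plated overnight, then exposed 3 hr at 37C to compounds at 15 concentrations (0.76% DMSO). Lysed, then HTRF anti-pH2AX(S139)-cryptate/anti-H2AX-d2 detection after 24 hr at room temperature; emissions 665 and 620 nm.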

Experiment [3] in a line: qHTS assay to identify small molecule agonists of H2AX - cell viability counter screen (AID 1224847; calls by dose curve; further: nearly all actives have a fitted effect of over 30% in size; further: potency means the concentration at half of the fitted maximal effect). In short, it runs like this:
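Cells plated first: CHO-K1, 1000 per well in 10% FBS medium, incubated overnight at 37C. Then 15-point compound titration added (final DMSO 0.76%) for 3 hr. Finally CellTiter-Glo added and luminescence read.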

Experiment [4] is described as follows: qHTS RealTime-Glo MT Cell Viability Assay in HepG2 cells - 24 hour (AID 1224867). Further: nearly all actives have a fitted effect of over 50% in size. Further: potency means the concentration at half of the fitted maximal effect. In short, it runs like this: (§1)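 Compound treatment began 5 h after plating HepG2 cells (600/well) with NanoLuc luciferase and prosubstrate. Plates stayed at 37 C for 40 h; luminescence was captured at six time points, 0 h through 40 h.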
Experiment [5] in a line: qHTS RealTime-Glo MT Cell Viability Assay in HEK293 cells - 32 hour (AID 1224868). Further: nearly all actives have a fitted effect of over 50% in size. Further: potency means the concentration at half of the fitted maximal effect. In short, it runs like this: (§2)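 Quantitative high-throughput screen of the Tox21 10K library in HEK293: cells and RealTime-Glo reagents plated together, compound added at 5 h, luminescence monitored through 40 h at 37 C.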
Experiment [6] in a line: A CellTox Green Cytotoxicity Assay to monitor cytotoxicity in HEK293 cells - 0 hour (AID 1224869). Further: nearly all actives have a fitted effect of over 50% in size. In a few lines: (§3)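 Real-time, in one plate: 600 HEK293 cells/well with dead-cell DNA dye, pinned compound after 5 h, 37 C incubation over 40 h; viable cells give no appreciable fluorescence.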
Experiment [7] in a line: qHTS RealTime-Glo MT Cell Viability Assay in HepG2 cells - 40 hour (AID 1224870). Further: nearly all actives have a fitted effect of over 50% in size. Further: potency means the concentration at half of the fitted maximal effect. In a few lines:
(§4)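 HepG2 cells mixed with RealTime-Glo MT reagents (NanoLuc plus cell-permeant prosubstrate) were seeded at 600 cells/well, incubated 5 h at 37 C/5% CO2, then pinned with compounds in DMSO; nonlytic luminescence tracked viability during 40 h treatment.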

A short description of experiment [8]: A CellTox Green Cytotoxicity Assay to monitor cytotoxicity in HEK293 cells - 40 hour (AID 1224871). Further: nearly all actives have a fitted effect of over 45% in size. Further: potency means the concentration at half of the fitted maximal effect. In short, it runs like this: as §3
The nature of experiment [9]: qHTS RealTime-Glo MT Cell Viability Assay in HEK293 cells - 16 hour (AID 1224872). Further: nearly all actives have a fitted effect of over 50% in size. Further: potency means the concentration at half of the fitted maximal effect. In short, it runs like this:
as §2

Experiment [10] is described as follows: qHTS RealTime-Glo MT Cell Viability Assay in HepG2 cells - 8 hour (AID 1224873). Further: nearly all actives have a fitted effect of over 55% in size. Further: potency means the concentration at half of the fitted maximal effect. In short, it runs like this: as §4
Experiment [11] in a line: qHTS RealTime-Glo MT Cell Viability Assay in HEK293 cells - 40 hour (AID 1224874). Further: nearly all actives have a fitted effect of over 50% in size. Further: potency means the concentration at half of the fitted maximal effect. The note with it: RealTime-Glo luminescence; max response: stronger effect = lower value. In a few lines: (§5)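 Kinetic, non-lysing viability readout. Seed HEK293 (600/well) with reagent, incubate 5 h at 37 C/5% CO2, pin 23 nL compound in DMSO, incubate at 37 C, read luminescence at 0, 8, 16, 24, 32, 40 h.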

Experiment [12] in a line: A CellTox Green Cytotoxicity Assay to monitor cytotoxicity in HEK293 cells - 24 hour (AID 1224875). Further: nearly all actives have a fitted effect of over 45% in size. Further: potency means the concentration at half of the fitted maximal effect. In a few lines: as §3
Experiment [13] in a line: qHTS RealTime-Glo MT Cell Viability Assay in HepG2 cells - 32 hour (AID 1224877). Further: nearly all actives have a fitted effect of over 55% in size. Further: potency means the concentration at half of the fitted maximal effect. In short, it runs like this:
as §1

Experiment [14] in a line: A CellTox Green Cytotoxicity Assay to monitor cytotoxicity in HepG2 cells - 24 hour (AID 1224878). Further: nearly all actives have a fitted effect of over 45% in size. Further: potency means the concentration at half of the fitted maximal effect. In short, it runs like this:
(§6)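 Cytotoxicity was tracked as dead-cell DNA fluorescence in HepG2 cells treated with test compounds at 37 C; each time-point value comes from one kinetic series spanning 0, 8, 16, 24, 32 and 40 h.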

Experiment [15] can be described thus: A CellTox Green Cytotoxicity Assay to monitor cytotoxicity in HepG2 cells - 40 hour (AID 1224879). Further: nearly all actives have a fitted effect of over 40% in size. Further: potency means the concentration at half of the fitted maximal effect. In a few lines:
as §6

A short description of experiment [16]: qHTS RealTime-Glo MT Cell Viability Assay in HEK293 cells - 0 hour (AID 1224880). Further: top concentration of the series differs between compounds; nearly all actives have a fitted effect of over 45% in size. In a few lines:
as §5

A short description of experiment [17]: qHTS assay to identify small molecule antagonists of the estrogen related receptor (ERR) signaling pathway from Tox21 library (AID 1224848). Further: nearly all actives have a fitted effect of over 50% in size. Further: potency means the concentration at half of the fitted maximal effect. In a few lines: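 First, 2,000 ERR cells per well were plated and held 6 h at 37 C/5% CO2. Next, compounds in DMSO were pinned in and left 18 h at 37 C. Finally, ONE-Glo was added and luminescence read after 30 min at room temperature.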

Experiment [18] can be described thus: qHTS assay to identify small molecule agonists of the estrogen related receptor (ERR) signaling pathway from Tox21 library (AID 1224849; calls by dose curve; further: nearly all actives have a fitted effect of over 15% in size). The note with it: ERR reporter cell line, ONE-Glo luciferase, 18 h; at 92.4 µM (top of the series) unless noted. In a few lines: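 Luciferase activity in ERR pathway reporter cells served as the agonist readout; exposure lasted 18 h at 37 C, with ONE-Glo detection after 30 min at room temperature.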

Experiment [19] is described as follows: A CellTox Green Cytotoxicity Assay to monitor cytotoxicity in HepG2 cells - 16 hour (AID 1224876). Further: nearly all actives have a fitted effect of over 45% in size. Further: potency means the concentration at half of the fitted maximal effect. In short, it runs like this:
as §6

Experiment [20] can be described thus: qHTS assay to identify small molecule agonists of the hypoxia (HIF-1) signaling pathway (AID 1224846; active means well fitted activation curve with a large enough effect in the signal ratio in the repeat runs, not every such curve was filed as active; the % refers to the signal ratio). In short, it runs like this:
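ME-180 HRE-bla reporter cells; compounds in DMSO, 17 h at 37C; read-out beta-lactamase via CCF4-AM FRET.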
On the % scale 0 is the no-effect control and ±100 the full control effect.

Turning to `O=C(N[C@H]1N=C(c2ccccc2F)c2cccc3c2N(CC3)C1=O)c1cc2ccccc2[nH]1`, the Potency entry in [1], in experiment [2], in experiment [3], in experiment [4], in [5] and in experiment [6] was “inactive” each time. Besides, the Potency entry in [7], in experiment [8], in [9], in [10], in [12] and in experiment [13] was “inactive” throughout. The Potency result in experiment [14], in experiment [15] and in [16] was “inactive” each time. The max response in [11] is -4.67% (inactive).

Take `Oc1ccc([C@H]2CNCc3c2ccc(O)c3O)cc1O`: the Potency result in experiment [1], in [3], in [17], in experiment [5], in experiment [6] and in experiment [7] was “inactive” in each case. Besides, the Potency result in experiment [13] and in experiment [16] was “inactive” each time. Also, the activity change, positive = activation in experiment [18] was -4.81% [at 42.5 µM] (inactive). Besides, the max response in experiment [11] was -21.9% (inactive). The Potency in [12], in experiment [14] and in experiment [15] was 26.8 µM (active) each time.

As for `CCN(CC)C(=S)S`, the Potency was 19.7 µM (active) and 8.66 µM (active) and 9.77 µM (active) in [1]; “inactive and 21.9 µM (active)” in [4]; 24.8 µM (active) and 4.87 µM (active) and 11 µM (active) in experiment [5]; “inactive and 21.9 µM (active)” in experiment [7]; 17.5 µM (active) and 4.34 µM (active) and 9.77 µM (active) in [8]; 24.8 µM (active) and 4.34 µM (active) and 11 µM (active) in [11]. Further, the Potency entry in [13] is “inactive and 21.9 µM (active)”; in [14], “inactive and 7.72 µM (active) and 21.9 µM (active)”; in experiment [15] it was 17.5 µM (active) and 6.13 µM (active) and 19.5 µM (active). For the same compound, the Potency entry in [2], in experiment [3], in [6], in experiment [9], in experiment [10] and in experiment [19] was “inactive” each time. In experiment [16], the Potency entry was “inactive”.

Take `Cc1ccc([N+](=O)[O-])[c]2c1[O][Hg]2`: the Potency in experiment [1] is 2.13 µM (active); in experiment [2] it was 0.695 µM (active); in [4], 2.39 µM (active); in experiment [5], 3.79 µM (active); in experiment [7] it was 3.01 µM (active); in [8], 674 nM (active). The Potency in experiment [9] is 3.38 µM (active); in experiment [10] it was 2.13 µM (active); in [11], 3.01 µM (active); in experiment [12], 1.51 µM (active); in experiment [19], 3.01 µM (active); in experiment [13] it was 2.39 µM (active). The Potency in experiment [14] was 2.68 µM (active); in experiment [15], 1.9 µM (active). For the same compound, the Potency entry in [6] and in experiment [16] was “inactive” in each case.

On to `CCCCC(CC)COC(=O)c1ccccc1C(=O)OCC(CC)CCCC` (centres undefined), for which the Potency entry in experiment [1], in [2], in [3], in [4], in experiment [5] and in experiment [6] was “inactive” throughout. Also, the Potency result in [7], in experiment [8], in [9], in [10], in [12] and in [19] was “inactive” each time. For the same compound, the Potency entry in experiment [13], in experiment [14], in [15] and in experiment [16] was “inactive” throughout. Moreover, in experiment [11], the max response was 1.87% (inactive).

Take `c1cc[n+]2c(c1)-c1cccc[n+]1CC2`: the Potency result in experiment [1], in experiment [2], in [3], in experiment [4], in experiment [5] and in experiment [6] was “inactive” throughout. For the same compound, the Potency entry in [7], in [8], in [9], in experiment [10], in experiment [12] and in experiment [19] was “inactive” in each case. Also, the Potency entry in experiment [13], in experiment [14], in experiment [15] and in experiment [16] was “inactive” throughout.

`CC(C)C(Nc1ccc(C(F)(F)F)cc1Cl)C(=O)OC(C#N)c1cccc(Oc2ccccc2)c1` (centres undefined): the Potency result in experiment [1], in experiment [2], in experiment [3], in experiment [4], in experiment [5] and in experiment [6] was “inactive” in each case. The Potency result in [7], in experiment [8], in experiment [10], in experiment [12], in experiment [19] and in [13] was “inactive” throughout. In addition, the Potency result in experiment [14], in experiment [15] and in experiment [16] was “inactive” throughout. Also, in [11], the max response is -20.4% (inactive).

With `COc1ccc2c(c1OC)C(=O)O[C@@H]2[C@H]1c2cc3c(cc2CCN1C)OCO3`, the Potency entry in experiment [1], in experiment [2], in [3], in experiment [4], in experiment [5] and in experiment [6] was “inactive” each time. In addition, the Potency result in [7], in [8], in experiment [9], in [10], in experiment [12] and in experiment [19] was “inactive” in each case. Further, the Potency result in experiment [13], in experiment [14], in experiment [15] and in [16] was “inactive” each time. Moreover, in experiment [11], the max response is 1.56% (inactive).

Turning to `CCC1(CC)C(=O)N=C(O)NC1=O`, the Potency result in [1], in [2], in [3], in [4], in experiment [5] and in [6] was “inactive” throughout. In addition, the Potency result in experiment [7], in experiment [8], in [9], in experiment [10], in experiment [12] and in experiment [19] was “inactive” each time. For the same compound, the Potency entry in experiment [13], in experiment [14], in [15] and in [16] was “inactive” each time. In addition, the max response in experiment [11] was -0.914% (inactive).

As for `CC(O)C(=O)[O][Hg][c]1ccccc1` (centres undefined), the Potency is 1.38 µM (active) in [1]; 6.35 µM (active) in [3]; 3.86 µM (active) in [17]; 2.45 µM (active) in experiment [4]; 0.977 µM (active) in experiment [5]; 2.75 µM (active) in [7]. For the same compound, the Potency in experiment [8] was 977 nM (active); in experiment [9] it was 1.1 µM (active); in experiment [10], 2.19 µM (active); in experiment [11], 0.977 µM (active); in experiment [12], 21.9 µM (active); in experiment [19], 2.75 µM (active). The Potency in experiment [13] is 2.75 µM (active); in [14], 2.45 µM (active); in [15], 1.95 µM (active). Moreover, in experiment [18], the activity change, positive = activation is -80.9% (inactive). Further, the Potency result in [6] and in [16] was “inactive” each time.

`FC(F)C(F)(F)OCC(Cn1cncn1)c1ccc(Cl)cc1Cl` (centres undefined): the Potency entry in [2], in experiment [20], in experiment [6], in experiment [12] and in experiment [16] was “inactive” each time. Further, the Potency in experiment [3] was 112 µM (active); in [5] it was 21.7 µM (active); in [9], 24.4 µM (active); in [10], 54.6 µM (active); in experiment [11], 21.7 µM (active); in experiment [14], 48.7 µM (active). The Potency in experiment [15] is 48.7 µM (active).
